Laboratory results reported in PubChem BioAssay (NCATS).
A number with no mark means an inactive call. Inconclusive results are not listed. The source made the active and inactive calls. Unless noted, calls follow the shape of the dose curve; as a rule, active = well fitted curve in the direction sought with a large enough effect; inconclusive = small, poorly fitted or top-dose-only effect, or another doubt; inactive = no such curve, though single readings can be large; an effect the other way counts as inactive or inconclusive.

What was measured:
[1] = biological target: Lysosomal acid glucosylceramidase (Homo sapiens) (UniProt P04062); experiment: Glucocerebrosidase-p2 (AID 348; in the data active = potency below about 10 µM; also: potency is read from the fitted curve at half-maximal effect); settings: purified GBA, blue fluorogenic substrate, 40 min
Lysosomal acid glucosylceramidase (Homo sapiens), sequence (P04062 whole entry, looked up): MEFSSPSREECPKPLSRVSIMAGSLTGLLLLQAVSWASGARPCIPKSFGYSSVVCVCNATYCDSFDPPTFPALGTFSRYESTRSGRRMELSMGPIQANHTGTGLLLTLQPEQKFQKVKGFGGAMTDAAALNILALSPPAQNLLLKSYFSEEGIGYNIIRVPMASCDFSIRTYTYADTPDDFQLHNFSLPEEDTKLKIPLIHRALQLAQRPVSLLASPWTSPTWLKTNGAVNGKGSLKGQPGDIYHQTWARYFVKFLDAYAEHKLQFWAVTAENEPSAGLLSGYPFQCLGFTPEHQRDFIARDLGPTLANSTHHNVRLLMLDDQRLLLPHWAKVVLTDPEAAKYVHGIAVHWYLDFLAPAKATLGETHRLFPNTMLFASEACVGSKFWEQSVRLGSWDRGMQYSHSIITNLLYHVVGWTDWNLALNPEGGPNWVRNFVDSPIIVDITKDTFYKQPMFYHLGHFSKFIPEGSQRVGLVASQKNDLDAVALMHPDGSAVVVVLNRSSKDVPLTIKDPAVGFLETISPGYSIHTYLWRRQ
Outline: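 Normal human glucocerebrosidase (0.2 nM) with blue fluorogenic substrate (80 uM final) in citrate/phosphate pH 5.9 with 10mM sodium taurocholate, 0.01% tween-20; 40 min RT, NaOH/glycine stop; fluorescence Ex 365/Em 440; AC50 from a titration from 0.6 nM upwards.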

[2] = AP1 Signaling Pathway (AID 357; active = well fitted curve in either direction with a large enough effect, not every such curve was filed as active;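 also: ME-180 reporter cells stimulated with EGF at its EC50 level; % is scaled to controls: 0 for no effect and ±100 for the full control effect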); settings: ME-180 AP-1-bla reporter, EGF-induced, beta-lactamase ratio, 5 h; at 7.69 µM (top of the series) unless noted
Outline: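 In this screen, ME-180 cells in Opti-MEM with 0.5% dialyzed FBS received EC50 EGF and compound titrations for 5 h. AP-1 reporter beta-lactamase was detected via CCF4 ratio, giving AC50 for positive and negative modulators.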

[3] = NFAT Signaling Pathway (AID 444; active = well fitted curve in either direction with a large enough effect, not every such curve was filed as active;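 also: carbachol stimulus at about its EC50 of 1 µM final; % is scaled to controls: 0 for no effect and ±100 for the full control effect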); settings: Jurkat NFAT-bla M1, carbachol, beta-lactamase ratio, 5 h; at 7.69 µM (top of the series) unless noted
Outline: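 Jurkat cells carrying an NFAT-driven β-lactamase reporter and co-transfected muscarinic M1 receptor were treated with compound plus carbachol (1 uM final, an EC50 level) for 5 h at 37 °C. CCF4 loading followed for 1 h at RT; 460/530 nm ratio gave %activity.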

[4] = Stat Signaling Pathway (AID 446; active = well fitted curve in either direction with a large enough effect, not every such curve was filed as active;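 also: ME-180 cervical cancer cells given 40 pM IL-6 alongside compound; SIE-controlled beta-lactamase reporter measured as 460/530 nm FRET emission ratio; % is scaled to controls: 0 for no effect and ±100 for the full control effect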); settings: ME-180 (cervical carcinoma) SIE beta-lactamase reporter, IL-6 stimulated, 5 h; at 7.69 µM (top of the series) unless noted
Outline: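 Normalization used AC90 stimulation (300 pM IL-6) and AC90 inhibition (125 nM pan-JAK inhibitor at 40 pM IL-6). The underlying signal is SIE-driven beta-lactamase in ME-180 cells after 5 h IL-6 exposure with compound.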

[5] = biological target: Glucocorticoid receptor (Homo sapiens) (UniProt P04150); experiment: GR-GFP Redistribution (AID 450;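 active = compounds whose dose series gives a full or clear partial fitted curve of increased nuclear translocation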; also: potency is read from the fitted curve at half-maximal effect); settings: U2OS GR-GFP nuclear translocation, laser cytometry, 2 h
Glucocorticoid receptor (Homo sapiens), sequence (P04150 whole entry, looked up, the tested form may be a part): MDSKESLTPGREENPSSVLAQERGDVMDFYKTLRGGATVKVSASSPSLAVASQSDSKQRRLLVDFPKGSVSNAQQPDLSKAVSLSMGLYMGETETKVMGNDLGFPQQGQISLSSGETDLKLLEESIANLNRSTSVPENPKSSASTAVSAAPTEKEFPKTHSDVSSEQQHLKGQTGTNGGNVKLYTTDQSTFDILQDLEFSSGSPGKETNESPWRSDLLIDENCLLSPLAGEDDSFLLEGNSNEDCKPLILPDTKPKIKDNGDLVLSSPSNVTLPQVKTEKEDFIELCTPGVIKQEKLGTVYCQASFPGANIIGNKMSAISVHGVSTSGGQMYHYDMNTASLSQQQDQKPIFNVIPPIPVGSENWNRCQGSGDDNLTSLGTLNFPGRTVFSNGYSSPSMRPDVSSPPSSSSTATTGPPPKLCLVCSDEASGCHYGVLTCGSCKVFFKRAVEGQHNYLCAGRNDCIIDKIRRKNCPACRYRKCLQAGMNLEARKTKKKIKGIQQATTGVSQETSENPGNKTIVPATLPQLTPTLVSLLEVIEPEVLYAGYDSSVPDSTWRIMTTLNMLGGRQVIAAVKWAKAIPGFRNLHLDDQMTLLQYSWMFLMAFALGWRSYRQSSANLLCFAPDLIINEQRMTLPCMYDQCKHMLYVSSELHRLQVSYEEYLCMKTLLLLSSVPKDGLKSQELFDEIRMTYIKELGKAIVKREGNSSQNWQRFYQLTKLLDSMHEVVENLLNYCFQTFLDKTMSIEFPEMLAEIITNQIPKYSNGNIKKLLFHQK

[6] = biological target: Glucocorticoid receptor (Homo sapiens) (UniProt P04150); experiment: GR-EFC Redistribution (AID 451; calls by dose curve; also: potency is read from the fitted curve at half-maximal effect); settings: CHO-K1 GR-EFC translocation, beta-gal luminescence, 2 h
Outline: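 CHO-K1 cells stably expressing nuclear-localized β-gal enzyme acceptor and GR fused C-terminally to the enzyme donor fragment; ligand-driven nuclear translocation restores β-gal by complementation. Compounds titrated up to 46 uM final, 2 h at 37 °C; luminescence read.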

[7] = biological target: 3',5'-cyclic-AMP phosphodiesterase 4B (Homo sapiens) (UniProt Q07343); experiment: qHTS Assay for Inhibitors of PDE-IV (AID 607; active = well fitted activation curve with a large enough effect in the main read-out, with a control signal flat, not every such curve was filed as active; also: % of control where 0% means no effect)
3',5'-cyclic-AMP phosphodiesterase 4B (Homo sapiens), sequence (Q07343 whole entry, looked up): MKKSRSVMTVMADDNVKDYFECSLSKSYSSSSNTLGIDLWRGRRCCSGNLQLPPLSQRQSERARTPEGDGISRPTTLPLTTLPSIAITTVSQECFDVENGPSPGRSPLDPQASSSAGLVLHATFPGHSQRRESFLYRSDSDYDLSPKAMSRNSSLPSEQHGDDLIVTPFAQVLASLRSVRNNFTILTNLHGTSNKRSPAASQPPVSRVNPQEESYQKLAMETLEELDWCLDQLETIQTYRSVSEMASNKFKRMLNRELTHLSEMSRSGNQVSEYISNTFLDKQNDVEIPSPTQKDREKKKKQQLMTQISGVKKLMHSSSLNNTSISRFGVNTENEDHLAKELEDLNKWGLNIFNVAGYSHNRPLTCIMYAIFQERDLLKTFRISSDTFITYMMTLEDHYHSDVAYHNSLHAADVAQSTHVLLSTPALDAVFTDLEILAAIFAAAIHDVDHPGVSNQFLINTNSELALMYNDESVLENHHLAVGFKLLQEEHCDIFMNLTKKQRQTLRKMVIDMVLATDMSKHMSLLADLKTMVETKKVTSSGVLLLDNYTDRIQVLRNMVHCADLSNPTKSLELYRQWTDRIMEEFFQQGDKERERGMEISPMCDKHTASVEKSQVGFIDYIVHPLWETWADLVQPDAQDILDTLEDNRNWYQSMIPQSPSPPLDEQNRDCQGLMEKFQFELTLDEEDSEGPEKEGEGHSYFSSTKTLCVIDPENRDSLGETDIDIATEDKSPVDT
Outline: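 HEK293 ACTOne cells with CNG channel (1000/well), endogenous PDE4; membrane potential dye, compounds up to 22.9 uM final. Fluorescence Ex 535/Em 590; RO 20-1724 (100 uM final) as reference.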

[8] = biological target: Cytochrome P450 3A4 (Homo sapiens) (UniProt P08684); experiment: qHTS Assay for Activators of Cytochrome P450 3A4 (AID 885); also: nearly all actives have a fitted effect of over 65% in size
Cytochrome P450 3A4 (Homo sapiens), sequence (P08684 whole entry, looked up): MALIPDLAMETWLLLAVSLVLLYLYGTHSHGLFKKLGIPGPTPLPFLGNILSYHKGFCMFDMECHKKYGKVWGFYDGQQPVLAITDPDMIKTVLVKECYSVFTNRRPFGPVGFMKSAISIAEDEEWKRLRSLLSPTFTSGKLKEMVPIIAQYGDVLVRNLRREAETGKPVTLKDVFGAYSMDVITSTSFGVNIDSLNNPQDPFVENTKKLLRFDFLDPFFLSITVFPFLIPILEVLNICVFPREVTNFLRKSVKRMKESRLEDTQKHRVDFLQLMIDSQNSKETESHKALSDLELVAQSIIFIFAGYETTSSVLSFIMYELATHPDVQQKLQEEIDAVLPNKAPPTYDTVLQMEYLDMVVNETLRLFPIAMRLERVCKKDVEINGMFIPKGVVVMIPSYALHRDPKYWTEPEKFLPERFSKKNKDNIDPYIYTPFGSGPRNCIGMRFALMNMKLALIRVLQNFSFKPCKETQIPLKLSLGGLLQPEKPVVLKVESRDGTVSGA
Outline: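 Human CYP3A4 dealkylates Luciferin-PPXE to luciferin, which luciferase detection converts to light. Substrate was at its KM (25uM), buffer 200mM KPO4, reaction 60 min at RT.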

[9] = biological target: Dual specificity protein kinase CLK4 (Homo sapiens) (UniProt Q9HAZ1); experiment: qHTS Assay for Inhibitors of CDC-like Kinase 4 (Kinase-Glo Assay) (AID 1770); also: nearly all actives have a fitted effect of over 65% in size; also: potency is read from the fitted curve at half-maximal effect
Dual specificity protein kinase CLK4 (Homo sapiens), sequence (Q9HAZ1 whole entry, looked up): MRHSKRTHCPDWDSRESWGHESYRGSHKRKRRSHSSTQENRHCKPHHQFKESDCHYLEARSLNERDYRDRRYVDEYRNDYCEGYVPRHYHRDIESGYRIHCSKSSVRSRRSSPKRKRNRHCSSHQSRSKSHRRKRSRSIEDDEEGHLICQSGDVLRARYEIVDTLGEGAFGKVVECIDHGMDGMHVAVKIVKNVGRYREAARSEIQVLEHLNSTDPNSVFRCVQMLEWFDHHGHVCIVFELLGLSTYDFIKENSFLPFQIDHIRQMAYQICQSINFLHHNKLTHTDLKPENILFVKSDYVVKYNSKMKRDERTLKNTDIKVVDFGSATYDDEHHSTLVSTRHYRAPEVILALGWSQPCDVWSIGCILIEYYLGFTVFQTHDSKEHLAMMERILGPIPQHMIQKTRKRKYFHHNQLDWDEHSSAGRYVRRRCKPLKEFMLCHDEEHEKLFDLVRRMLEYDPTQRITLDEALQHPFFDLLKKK
Outline: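 Clk4 25 nM, RS peptide 100 uM, ATP 1 uM, pH 7.5 Tris, 10 mM MgCl2, 2.5 mM DTT; 4.5 h RT; ATP depletion read by Kinase-Glo luminescence.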

[10] = biological target: Ubiquitin carboxyl-terminal hydrolase 1 (Homo sapiens) (UniProt O94782); experiment: Inhibitors of USP1/UAF1: Pilot qHTS (AID 504865);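 also: rhodamine fluorescence freed from ubiquitin-rhodamine substrate followed over time; top concentration of the series differs between compounds; % is scaled to controls: 0 for no effect and ±100 for the full control effect; nearly all actives have a fitted effect of over 35% in size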
Ubiquitin carboxyl-terminal hydrolase 1 (Homo sapiens), sequence (O94782 whole entry, looked up): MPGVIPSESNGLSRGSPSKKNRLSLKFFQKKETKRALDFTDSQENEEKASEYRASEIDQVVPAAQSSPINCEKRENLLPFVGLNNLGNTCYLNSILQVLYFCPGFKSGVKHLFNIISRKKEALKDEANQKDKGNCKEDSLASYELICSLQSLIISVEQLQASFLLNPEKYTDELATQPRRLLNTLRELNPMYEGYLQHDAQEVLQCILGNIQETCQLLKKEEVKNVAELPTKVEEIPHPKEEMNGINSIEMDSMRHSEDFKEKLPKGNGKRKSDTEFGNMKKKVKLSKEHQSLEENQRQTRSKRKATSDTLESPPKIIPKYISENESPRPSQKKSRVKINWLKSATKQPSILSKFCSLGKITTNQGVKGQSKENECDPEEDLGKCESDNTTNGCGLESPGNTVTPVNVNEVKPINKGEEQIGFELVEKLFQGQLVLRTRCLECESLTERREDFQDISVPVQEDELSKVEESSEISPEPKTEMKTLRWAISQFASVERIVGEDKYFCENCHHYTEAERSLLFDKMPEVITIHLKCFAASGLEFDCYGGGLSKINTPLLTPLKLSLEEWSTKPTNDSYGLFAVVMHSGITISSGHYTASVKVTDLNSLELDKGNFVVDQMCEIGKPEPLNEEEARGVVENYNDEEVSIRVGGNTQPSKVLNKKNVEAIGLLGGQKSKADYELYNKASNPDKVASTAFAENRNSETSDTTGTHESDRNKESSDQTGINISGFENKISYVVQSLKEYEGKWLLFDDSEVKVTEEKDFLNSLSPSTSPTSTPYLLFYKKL
Outline: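 Enzyme-free wells gave the negative control, while test wells held 1nM USP1/UAF1 preincubated with compound for 15 min at room temperature. Ub-Rho at 150nM final started the reaction, and fluorescence at 480/540 nm was recorded kinetically.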

[11] = Primary qHTS for small molecule stabilizers of the endoplasmic reticulum resident proteome: Secreted ER Calcium Modulated Protein (SERCaMP) assay (AID 1508630); also: % is scaled to controls: 0 for no effect and ±100 for the full control effect
Outline: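 The SH-SY5Y reporter protocol was run at 3 concentrations up to 38.3 uM (primary) or 11 concentrations (follow-up): 16 h compound, 100 nM thapsigargin for 4 h, then extracellular luciferase luminescence.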

[12] = biological target: Cytochrome P450 1A2 (Homo sapiens) (UniProt P05177); experiment: p450-cyp1a2 (AID 410; calls by dose curve; also: potency is read from the fitted curve at half-maximal effect)
Cytochrome P450 1A2 (Homo sapiens), sequence (P05177 whole entry, looked up): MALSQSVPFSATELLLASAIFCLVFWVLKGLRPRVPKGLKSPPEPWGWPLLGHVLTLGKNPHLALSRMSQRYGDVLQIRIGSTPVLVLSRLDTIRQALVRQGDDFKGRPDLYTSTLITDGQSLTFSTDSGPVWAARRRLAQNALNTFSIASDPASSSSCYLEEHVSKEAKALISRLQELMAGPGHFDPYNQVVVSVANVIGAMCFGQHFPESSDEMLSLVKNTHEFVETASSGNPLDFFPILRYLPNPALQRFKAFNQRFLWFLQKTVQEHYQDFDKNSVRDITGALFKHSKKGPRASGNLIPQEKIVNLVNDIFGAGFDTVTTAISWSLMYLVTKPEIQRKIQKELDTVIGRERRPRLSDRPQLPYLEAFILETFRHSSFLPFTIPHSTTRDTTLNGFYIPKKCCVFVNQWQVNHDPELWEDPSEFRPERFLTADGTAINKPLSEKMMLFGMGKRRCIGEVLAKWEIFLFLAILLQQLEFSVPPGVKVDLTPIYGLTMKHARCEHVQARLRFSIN
Outline: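 20nM CYP1A2, 100uM Luciferin-ME (=Km), 100mM KPO4; cpd 10 min RT; +NADPH regen, 60 min RT; stop/detect 20 min; luminescence. Normalized to furafylline 57 uM = full inhibition.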

[13] = biological target: Mitogen-activated protein kinase 10 (Mus musculus) (UniProt Q61831); experiment: JNK3 AlphaScreen Assay (AID 530; active = well fitted curve in either direction with a large enough effect, not every such curve was filed as active)
Outline: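 Biotinylated GST-cJun(1-79) served as substrate for JNK3 in HepG2 lysates stimulated with IL-1beta and TNF-alpha. ATP was 10 uM final, pH 7.6. Ser73 phosphorylation was quantified by AlphaScreen (680 nm excitation).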

[14] = biological target: Dual specificity protein kinase CLK4 (Homo sapiens) (UniProt Q9HAZ1); experiment: qHTS Assay for Inhibitors of CDC-like Kinase 4 (ADP-Glo Assay) (AID 1771); also: nearly all actives have a fitted effect of over 70% in size; also: potency is read from the fitted curve at half-maximal effect
Outline: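 25 nM Clk4, 100 uM RS peptide, 1 uM ATP (final); 2 mM MgCl2, 0.5 mM EGTA, 2.5 mM DTT, 0.01% Triton X-100; 1 hr RT. ADP-Glo readout: ATP depletion 45 min, conversion/luciferase 30 min, luminescence.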

[15] = biological target: Dual specificity protein kinase CLK4 (Homo sapiens) (UniProt Q9HAZ1); experiment: qHTS Assay for Inhibitors of CDC-like Kinase 4 (ADP-FP Assay) (AID 1795);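 also: recombinant human CLK4 phosphorylating RS repeat peptide at 1 µM ATP; % is scaled to controls: 0 for no effect and ±100 for the full control effect; nearly all actives have a fitted effect of over 60% in size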
Outline: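 Kinase activity was followed as ADP output, converted from fluorescence polarization with a calibration curve. Reactions ran one hour at low ATP (1 uM) with RS peptide substrate.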

[16] = biological target: Cytochrome P450 3A4 (Homo sapiens) (UniProt P08684); experiment: qHTS Assay for Inhibitors and Substrates of Cytochrome P450 3A4 (AID 884); also: potency is read from the fitted curve at half-maximal effect; nearly all actives have a fitted effect of over 50% in size
Outline: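 Luminescent readout of luciferin produced by CYP3A4 (20 nM) dealkylation of Luciferin-PPXE, 25 uM (its KM). NADPH-driven reaction ran 60 min at RT after 10 min compound preincubation; data scaled to 57 uM ketoconazole as 100% inhibition.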

[17] = biological target: Cytochrome P450 2D6 (Homo sapiens) (UniProt P10635); experiment: qHTS Assay for Inhibitors and Substrates of Cytochrome P450 2D6 (AID 891); also: potency is read from the fitted curve at half-maximal effect; nearly all actives have a fitted effect of over 60% in size
Outline: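 Luminescent read-out of luciferin formed by 5 nM human CYP2D6 demethylating 30 uM Luciferin-ME EGE (Km level) over 60 min at room temperature after NADPH regeneration addition. Data normalized to full inhibition by 1.43 uM quinidine.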

[18] = biological target: Cytochrome P450 2C19 (Homo sapiens) (UniProt P33261); experiment: qHTS Assay for Inhibitors and Substrates of Cytochrome P450 2C19 (AID 899); also: potency is read from the fitted curve at half-maximal effect; nearly all actives have a fitted effect of over 60% in size
Cytochrome P450 2C19 (Homo sapiens), sequence (P33261 whole entry, looked up): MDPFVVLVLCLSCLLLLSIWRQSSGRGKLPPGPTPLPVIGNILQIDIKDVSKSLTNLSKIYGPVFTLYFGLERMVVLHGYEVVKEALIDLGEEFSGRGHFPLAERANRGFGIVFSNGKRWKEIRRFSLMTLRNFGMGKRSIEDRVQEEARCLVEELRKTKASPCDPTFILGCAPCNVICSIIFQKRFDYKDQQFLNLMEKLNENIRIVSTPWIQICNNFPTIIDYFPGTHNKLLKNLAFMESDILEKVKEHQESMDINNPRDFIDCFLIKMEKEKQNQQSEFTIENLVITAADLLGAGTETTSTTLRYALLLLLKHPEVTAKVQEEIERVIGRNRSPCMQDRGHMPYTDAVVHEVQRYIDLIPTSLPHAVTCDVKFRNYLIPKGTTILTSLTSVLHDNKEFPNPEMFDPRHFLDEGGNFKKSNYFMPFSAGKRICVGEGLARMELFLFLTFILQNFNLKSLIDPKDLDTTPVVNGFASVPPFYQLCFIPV
Outline: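 Human CYP2C19 (5nM) with Luciferin-H EGE at 10uM (its KM) in 50mM KPO4 was preincubated with compound for 10 min at 37C. NADPH regeneration started a 60 min 37C reaction. Luciferin was read by luminescence, normalized to 57uM ketoconazole.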

Row | SMILES | Potency [1] [µM] | activity change, negative = inhibition [2] [%] | activity change, negative = inhibition [3] [%] | activity, negative = inhibition [4] [%] | Potency [5] [µM] | Potency [6] [µM] | Potency [7] | Potency [8] | Potency [9] | Potency [10] | outcome [11] | Potency [12] | Potency [13] | Potency [14] | Potency [15] | Potency [16] | Potency [17] | Potency [18]
1 | CN(C)c1ncc2nc(-c3cccs3)c(=O)n(C)c2n1 | > 11.4 | 1.79 | -2.27 | 23.5 | > 9.22 | > 46 | inactive | inactive | inactive | inactive | inactive |  |  |  |  |  |  | 
2 | Cc1cnc(CNc2nc(-c3ccccc3C)nc3ccccc23)cn1 | > 11.4 | -8.73 | -6.95 | -5.75 | > 46 | > 46 | inactive | inactive |  | inactive | inactive | 3.16 µM (active) | inactive | inactive | inactive |  |  | 
3 | COc1ccccc1CNc1ccnc(-c2c(C)noc2C)n1 | > 11.4 | 18 | -13.8 | -17.2 |  | > 46 |  | inactive |  |  | inactive | 0.398 µM (active) | inactive | inactive | inactive | 5.01 µM (active) |  | 
4 | CS(=O)(=O)Nc1cccc(-c2nc(-n3ccnc3)c3ccccc3n2)c1 | > 11.4 | -3.92 | 4.67 | -7.2 | > 46 | > 46 |  |  | 15.8 µM (active) | inactive | inactive |  | inactive |  |  |  |  | 
5 | COc1ccc2[nH]cc(CCNc3ccnc(-c4cccnc4)n3)c2c1 | > 11.4 |  | 11.3 | -3.13 | > 46 | > 46 | inactive | inactive | 12.6 µM (active) | inactive | inactive | 0.251 µM (active) | inactive |  |  | 1.26 µM (active) | 1.26 µM (active) | 
6 | CN(Cc1ccco1)c1ncnc2ccc(-c3ccccc3C#N)cc12 | > 11.4 | -26.1 | 7.18 | 14.4 | > 46 | > 46 |  | inactive |  | inactive | inactive | 1 µM (active) | inactive | 7.08 µM (active) | inactive |  |  | 1.26 µM (active)
7 | COc1cccc(-c2ccc3ncnc(N4CCOCC4)c3c2)c1 |  |  |  | 8.65 | > 46 | > 46 |  | inactive | 1.41 µM (active) | inactive | inactive | 1 µM (active) | inactive |  |  |  |  | 3.98 µM (active)
